Reference: ChEMBL document CHEMBL1157539, “Thousands of chemical starting points for antimalarial lead identification” (Nature, 2010)

Each compound was assayed on Plasmodium falciparum (assay: GSK_TCMDC: Inhibition of Plasmodium falciparum 3D7 in whole red blood cells, using parasite LDH activity as an index of growth. Test compounds present at 2uM).
Format: functional

**Q.** For `COc1ccc(CN2CCC(CNCC(c3ccccc3)c3ccccc3)CC2)cc1.O=C(O)C(F)(F)F`, which Inhibition is on record?
**A.** 100%

**Q.** For `COc1ccc(-c2cnc(NCc3ccccc3)nc2)cc1CNC1CCN(C)CC1.O=C(O)C(F)(F)F`, which Inhibition is on record?
**A.** 96%

**Q.** For `COc1ccc(O)c(Cc2cnc3nc(N)nc(N)c3c2C)c1.O=C(O)C(F)(F)F`, which Inhibition is on record?
**A.** 94%

**Q.** `Cc1nc(-c2nc(N3CCC(C(N)=O)CC3)ncc2-c2ccsc2)sc1C` was tested. Which Inhibition did it give?
**A.** 93%

**Q.** With `COc1ccc2nc3ccccc3c(NCCN3CCN(C)CC3)c2c1` as the compound, how does the Inhibition read?
**A.** 81%

**Q.** How did the Inhibition turn out when `COc1cc2c(cc1C(F)(F)F)N(C(=O)Nc1cc(F)c(F)c(-c3cccnc3)c1)CC2` was run?
**A.** 90%

**Q.** `O=C(O)C(F)(F)F.O=S(=O)(NCCN1CCCC1)c1ccc(-c2ccc(CNC3Cc4ccccc4C3)cc2)cc1F` was tested. Which Inhibition did it give?
**A.** 100%

**Q.** `O=C(COc1ccc(C(=O)c2ccccc2)cc1)Nc1nccs1` was tested. Which Inhibition did it give?
**A.** 94%

**Q.** Which Inhibition does the source give for `O=C(NC1CCN(Cc2ccc(O)cc2)CC1)c1ccc(Cl)c(Cl)c1.O=C(O)C(F)(F)F` here?
**A.** 95%

**Q.** Which Inhibition does the source give for `Clc1cc(Nc2ncnc3sc(C#Cc4ncc[nH]4)cc23)ccc1OCc1ccccn1` here?
**A.** 100%

**Q.** For `CC(Cc1ccc(C(=O)OC(c2ccccc2)c2ccccc2)cc1)NCC(O)c1ccccc1.Cl` (centres undefined), which Inhibition is on record?
**A.** 100%

**Q.** For `Cc1ccc(Cn2c(N3CCC(C(=O)NCc4cccs4)CC3)nc3ccccc32)cc1`, which Inhibition is on record?
**A.** 99%

**Q.** `Cl.Fc1cc(CN2CCCC2)ccc1OCCCN1CCN(c2cccc(Cl)c2Cl)CC1` was tested. Which Inhibition did it give?
**A.** 82%

**Q.** With `CC(C)Cc1cn(-c2nc(-c3nc4ccccc4[nH]3)cs2)c2cc(Cl)ccc12.Cl` as the compound, how does the Inhibition read?
**A.** 99%
